# Results as given in the supplement of paper PMC9023506.
# Where a name gives a salt, the structure may show the parent alone.
# System: Danio rerio larvae (5 dpf)
# Experiment: activity during first hour (no stimuli), difference vs DMSO (percentage points (treated minus DMSO)); higher = more of the behaviour than the DMSO vehicle control
# Conditions: 10 µM; exposure time: 3 h pre-incubation + 3 h imaging
# Experimental: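 5-dpf wild-type zebrafish larvae were imaged in 96-well plates. They were treated with 190 Tocris FDA-approved drugs at 10 µM (1 µl/ml DMSO) for 3 h before and 3 h during imaging at 28.5 °C, 48 larvae per drug. Automated image analysis gave % time moving and optomotor responses. Values are drug group mean minus DMSO vehicle mean (n=844), in percentage points, for 10 behaviours.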
row,SMILES,activity during first hour
1,C=C1C[C@@H]2[C@H](CC[C@]3(C)C(=O)CC[C@@H]23)[C@@]2(C)C=CC(=O)C=C12 [Exemestane],-19.6
2,CC(O)(CS(=O)(=O)c1ccc(F)cc1)C(=O)Nc1ccc(C#N)c(C(F)(F)F)c1 (configuration not stated) [Bicalutamide],4.47
3,Cc1cccc([C@H](C)c2c[nH]cn2)c1C [Dexmedetomidine hydrochloride],-27.8
4,N[C@@H]1C[C@H]1c1ccccc1 [Tranylcypromine hydrochloride],-14.1
5,COc1ccc(C(CN(C)C)C2(O)CCCCC2)cc1 (configuration not stated) [Venlafaxine hydrochloride],-22.5
6,COc1cc2c(cc1OC)C1CC(=O)C(CC(C)C)CN1CC2 (configuration not stated) [Tetrabenazine],3.91
7,CC(C)C[C@H]1C(=O)N2CCC[C@H]2[C@]2(O)O[C@](NC(=O)[C@@H]3C=C4c5cccc6[nH]c(Br)c(c56)C[C@H]4N(C)C3)(C(C)C)C(=O)N12 [Bromocriptine mesylate],15.2
8,CCN(C)C(=O)Oc1cccc([C@H](C)N(C)C)c1 [Rivastigmine tartrate],6.97
9,CC[C@@H](C(N)=O)N1CCCC1=O [Levetiracetam],7.99
10,O=c1[nH]c2ccccc2n1C1CCN(CCCC(c2ccc(F)cc2)c2ccc(F)cc2)CC1 [Pimozide],-12.5
11,C=CCN1C[C@H](C(=O)N(CCCN(C)C)C(=O)NCC)C[C@@H]2c3cccc4[nH]cc(c34)C[C@H]21 [Cabergoline],-9.57
12,CN1C[C@H](C(=O)N[C@]2(C)O[C@@]3(O)[C@@H]4CCCN4C(=O)[C@H](Cc4ccccc4)N3C2=O)C[C@@H]2c3cccc4[nH]cc(c34)C[C@H]21 [Dihydroergotamine mesylate],4.7
